Source: ChEMBL document CHEMBL4649991
Where “and” joins values, the source holds several entries; their conditions need not be identical. Equal values may be shown once.

Columns and labels:
[1] = biological target: Bromodomain-containing protein 4 (Homo sapiens) (UniProt O60885); conditions: Compound concentration 10.0 uM, Protein concentration 2.0 uM
[2] = biological target: T1, Transcription intermediary factor 1-alpha (Homo sapiens) (UniProt O15164); conditions: Compound concentration 10.0 uM, Protein concentration 2.0 uM
T1 sequence (whole entry): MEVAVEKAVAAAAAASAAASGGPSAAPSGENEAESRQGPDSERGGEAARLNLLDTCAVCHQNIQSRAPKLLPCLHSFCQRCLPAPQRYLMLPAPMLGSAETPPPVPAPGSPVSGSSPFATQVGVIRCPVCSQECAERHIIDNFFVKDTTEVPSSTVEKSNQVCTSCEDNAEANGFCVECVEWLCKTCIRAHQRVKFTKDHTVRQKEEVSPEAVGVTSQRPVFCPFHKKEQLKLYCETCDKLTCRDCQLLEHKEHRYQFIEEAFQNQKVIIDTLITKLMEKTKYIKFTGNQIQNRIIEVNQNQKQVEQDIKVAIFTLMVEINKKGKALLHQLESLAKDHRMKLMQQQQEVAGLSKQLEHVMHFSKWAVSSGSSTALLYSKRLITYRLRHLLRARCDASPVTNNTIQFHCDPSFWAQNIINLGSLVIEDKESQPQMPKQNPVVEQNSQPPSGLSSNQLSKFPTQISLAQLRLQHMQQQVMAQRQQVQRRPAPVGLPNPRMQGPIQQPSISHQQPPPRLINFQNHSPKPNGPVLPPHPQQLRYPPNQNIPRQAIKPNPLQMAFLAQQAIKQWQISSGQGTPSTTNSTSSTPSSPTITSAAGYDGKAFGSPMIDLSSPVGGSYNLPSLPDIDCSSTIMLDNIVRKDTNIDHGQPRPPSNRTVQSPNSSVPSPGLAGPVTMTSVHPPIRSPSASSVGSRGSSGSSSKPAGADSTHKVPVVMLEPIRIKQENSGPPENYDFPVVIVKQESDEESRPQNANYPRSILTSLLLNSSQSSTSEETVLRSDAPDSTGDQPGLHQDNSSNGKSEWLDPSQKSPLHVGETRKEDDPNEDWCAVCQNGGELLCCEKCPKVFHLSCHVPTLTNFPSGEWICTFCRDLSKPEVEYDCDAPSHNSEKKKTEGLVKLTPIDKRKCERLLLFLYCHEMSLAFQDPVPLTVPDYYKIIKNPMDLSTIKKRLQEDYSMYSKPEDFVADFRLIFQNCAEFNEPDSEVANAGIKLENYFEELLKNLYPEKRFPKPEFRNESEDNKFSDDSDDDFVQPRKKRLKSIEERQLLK

In the case of `Cc1cc(=O)n(C)c2cc(N3C(=O)CC[C@@H](NS(=O)(=O)CC(C)C)[C@@H]3c3ccc(Cl)cc3)ccc12`, the ΔTm [1] is reported as -0.29 °C and 0.14 °C and the ΔTm [2] is reported as 0.23 °C.
